From PubChem BioAssay (NCATS)
Records with an inconclusive call do not appear. Entries that show only a call come without a potency. Activity calls are given as the source filed them. The call rests on the fitted dose curve; in most records, active means well fitted inhibition curve with a large enough effect; inconclusive means small, poorly fitted or top-dose-only effect; inactive means no such curve, though single readings can be large or run the other way.

Molecular target: Tyrosine-protein kinase Yes (Homo sapiens) (UniProt P07947)
Experiment: qHTS for small molecule inhibitors of Yes1 kinase: Primary Screen (AID 686947); further: nearly all actives have a fitted effect of over 60% in size
Conditions: Yes1 kinase biochemical qHTS inhibition; series mostly up to 76.9 µM
Method in brief: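 ADP-Glo luminescence reports ADP formed by 4 nM Yes1 phosphorylating poly(E4Y) (0.3 mg/mL) with 0.1 mM ATP for 60 min at room temperature, following 20 min compound preincubation; normalised between DMSO wells with and without enzyme.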
Potency means the concentration at half of the fitted maximal effect.

Sequence of Tyrosine-protein kinase Yes (Homo sapiens) (P07947 whole entry, looked up): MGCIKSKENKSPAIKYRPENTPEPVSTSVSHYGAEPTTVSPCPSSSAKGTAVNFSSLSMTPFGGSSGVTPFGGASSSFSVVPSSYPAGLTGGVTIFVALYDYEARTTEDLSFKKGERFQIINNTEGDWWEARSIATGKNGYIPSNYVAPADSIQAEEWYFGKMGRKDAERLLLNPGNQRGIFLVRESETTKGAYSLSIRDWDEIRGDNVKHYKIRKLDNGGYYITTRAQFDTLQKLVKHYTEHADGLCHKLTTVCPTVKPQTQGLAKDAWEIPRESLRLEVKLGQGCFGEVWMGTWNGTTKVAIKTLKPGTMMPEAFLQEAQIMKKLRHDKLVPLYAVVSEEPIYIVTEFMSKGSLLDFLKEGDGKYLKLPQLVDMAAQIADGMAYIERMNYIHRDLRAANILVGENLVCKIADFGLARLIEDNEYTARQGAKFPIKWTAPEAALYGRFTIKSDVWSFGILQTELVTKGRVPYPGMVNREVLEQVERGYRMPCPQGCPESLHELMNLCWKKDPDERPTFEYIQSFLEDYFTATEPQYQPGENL

Compound	Potency
O=C(Nc1nc2ccccc2n1CCN1CCOCC1)c1cccc([N+](=O)[O-])c1	inactive
CCCn1c(=O)c2[nH]c(C34CC5CC3C[C@@H](C5)C4)nc2n(CCC)c1=O	inactive
O=C1[C@H](Cc2ccc(O)cc2)N2C(=O)CCN(C(=O)NCc3ccccc3)[C@H]2CN1Cc1cccc2ccccc12	inactive
CCOc1ccn(-c2ccc(F)cc2)c(=O)c1C(=O)Nc1ccc(Oc2ccnc(N)c2Cl)c(F)c1	1940 nM (active)
CNC(=O)c1ccc(C)c(-n2c(C)cc(OCc3ccc(F)cc3F)c(Br)c2=O)c1	inactive
CCN(c1ccccc1)c1cc(NC)[n+](C)c(C)n1	inactive
CCc1cncnc1N1CCN(Cc2nc3ccc(C(F)(F)F)cc3[nH]2)CC1	inactive
S=C(NCc1ccc2c(c1)OCO2)N1CCN(c2ncnc3c2oc2ccccc23)CC1	inactive
Cc1ccc2c(c1)C(=O)[C@@]1(O)CCN(c3ccccc3)C1=N2	inactive
CC(c1cc2ccccc2s1)N(O)C(N)=O (stereo not drawn)	inactive
O=C(O)CCc1ccc(NCc2cccc(Oc3ccccc3)c2)cc1	inactive
C/C(=C\C(=O)Nc1ccccc1C(=O)O)c1ccc2ccccc2c1	inactive
CCOc1cc(C=C2C(=O)N(c3ccccc3)N=C2C)cc(Cl)c1OCC(=O)OC	inactive
Cc1cccc(-c2nn(C(=S)Nc3ccccc3)cc2-c2ccnc3ccccc23)n1	2440 nM (active)
Cc1csc(NC(=O)c2sc3nc4c(c(C(F)(F)F)c3c2N)CCC4)n1	inactive
Nc1ncnc2nc(-c3ccc(N4CCOCC4)nc3)cc(-c3cccc(Br)c3)c12	3450 nM (active)
COc1ccccc1[C@H](c1cccc2ccccc12)[C@@](C)(C#N)C(=O)N1CCC(c2cccc(C(F)(F)F)c2)CC1	inactive

Compound	Potency
COc1nc(-c2ccc3c(c2)OCO3)n(-c2ccc(NC(=O)CSc3ccccc3)cc2)n1	inactive
CC1(C)SCCN(S(=O)(=O)c2ccc(OCC#CCO)cc2)[C@@H]1C(=O)NO	inactive
COc1ccccc1-c1cccc(-c2c(O)c3cc(C#N)c(Cl)cc3[nH]c2=O)c1	inactive
OC(CN1CCC(Cc2ccc(F)cc2)CC1)c1ccc(Cl)cc1 (stereo not drawn)	inactive
CN(C)C(=O)c1ccc(S(=O)(=O)c2ccc(NC(=O)[C@@](C)(O)C(F)(F)F)c(Cl)c2)cc1	inactive
CCc1ccc(CCOc2ccc(CC3SC(=O)NC3=O)cc2)nc1 (stereo not drawn)	1730 nM (active)
CS(=O)(=O)c1cccc(CNc2nc(Nc3ccc4c(c3)CCC(=O)N4)ncc2C(F)(F)F)c1	972 nM (active)
Nc1nc2ccc(OC(F)(F)F)cc2s1	inactive
CCCc1nn(C)c2c(=O)[nH]c(-c3cc(S(=O)(=O)N4CCN(C)CC4)ccc3OCC)nc12	inactive
Nc1cccc(S(=O)(=O)N2CCCN(S(=O)(=O)c3ccc4c(c3)OCCO4)CC2)c1	inactive
CCN(CCCO)CCCOc1ccc2c(Nc3cc(CC(=O)Nc4cccc(F)c4)[nH]n3)ncnc2c1	387 nM (active)
CS(=O)(=O)c1ccc(C(=O)Nc2ccc(Cl)c(-c3ccccn3)c2)c(Cl)c1	inactive
c1ccc(-c2nn3c(c2-c2ccnc4cc(OCCN5CCOCC5)ccc24)CCC3)nc1	8670 nM (active)
CN([C@@H](Cc1ccc(OS(=O)(=O)c2cccc3cnccc23)cc1)C(=O)N1CCN(c2ccccc2)CC1)S(=O)(=O)c1cccc2cnccc12	inactive
Cc1n[nH]c(C)c1Cc1sc2c(c1C(=O)N1C[C@H](O)CO1)c(=O)n(C)c(=O)n2CC(C)C	inactive
C[C@]12CC[C@H](O)CC1=CC[C@@H]1[C@H]2CC[C@]2(C)C(c3cccnc3)=CC[C@H]12	inactive
